# High-throughput results: PubChem, Broad Institute
# Rows were chosen to be rich in hits. Some 2.9% of all compounds tested hit in one or more screens of this group.
# esBAF inh – blocks esBAF chromatin remodeling in mouse ES cells. Bmi1-luciferase knock-in reporter, 24 h; 100% = twice the neutral-well signal. reporter increase, % at 12.5 µM. AID 602393. actives 2% (n = 350,000); in the data active means activation above about 40%; inconclusive means no clear call, values can overlap the other calls;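 further: 0% = median of the plate's neutral control wells and 100% = double that signal; a rise in the Bmi1 reporter signal indicates esBAF inhibition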
# MITF TRPM1 HTS – increases MITF-driven TRPM1 promoter luciferase signal. SK-MEL-5 TRPM1-promoter luciferase, 24 h; % of positive control, neutral wells = 0. activation, % at 12.5 µM. actives 0.75% (n = 300,000);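 active means mean activation of at least 80% with every replicate also reaching 80%; inconclusive means mean reaches 80% but some replicate falls short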;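 further: 0% = neutral control wells and 100% = parthenolide positive control wells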
# Wnt act – Wnt/beta-catenin pathway activation; actives 1.2% (n = 300,000); Wnt/beta-catenin reporter cell assay, activator, plate reader; activation, % at 9.35 µM; in the data active means activation above about 30%, passing the limit was not always enough; inconclusive means no clear call, values can overlap the other calls;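 further: 0% = neutral control wells and 100% = positive control wells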
# Vif imaging – HIV Vif inhibition; actives 0.35% (n = 340,000); inhibition, % at 7.49 µM; HEK293T cells, Vif self-association by quenched fluorescence, imaging, 24 h; in the data active means inhibition above about 50%, passing the limit was not always enough; inconclusive means no clear call, values can overlap the other calls; inactive means below about 31%
# PvdQ inh – P. aeruginosa PvdQ acylase inhibition; purified PvdQ acylase, fluorescence plate reader; inhibition, % at 10 µM; actives 0.063% (n = 340,000); AID 488965; in the data active means inhibition above about 30%, passing the limit was not always enough; inconclusive means no clear call, values can overlap the other calls;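 further: 0% = vehicle neutral wells and 100% = reference inhibitor wells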
# N-glyco inh – N-linked glycosylation inhibition; D54 ERlucT glycosylation luciferase reporter, 24 h; percent of 100 nM tunicamycin response; reporter increase, % at 12.5 µM; actives 0.23% (n = 360,000); AID 588692;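 active means mean luciferase reporter signal, scaled so untreated is 0 and the glycosylation-blocking control 100, at or above a set limit in every replicate; inconclusive means mean reaches the limit but not every replicate does; inactive means mean below the limit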;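 further: luciferase carries N-glycosylation sites so blocking glycosylation raises the light; 0% = median of neutral control wells and 100% = median of 100 nM tunicamycin wells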
# Starred values were filed as active, the others as inactive; ? = inconclusive; nt = no result given.
SMILES,esBAF inh,MITF TRPM1 HTS,Wnt act,Vif imaging,PvdQ inh,N-glyco inh
C=CCOc1cccc(/C=C/c2nc3ccccc3c(=O)[nH]2)c1,-3,82*,12,-3,2,4
Cc1cc(OCc2cc(C(=O)N(C)Cc3ccccn3)no2)cc(C)c1Cl,75*,97*,?,-4,-7,-2
COc1ccccc1NC(=O)CSc1nncn1-c1cccnc1,-8,-18,-1,nt,-3,1
O=C(Nc1ccc(Cl)cn1)c1ccc([N+](=O)[O-])o1,nt,-31,54*,17,18,10
N#Cc1ccccc1OCC(=O)NC1CCCCCC1,46*,nt,1,nt,nt,-6
O=C(Nc1ccccc1F)c1ccc2sc([C@H]3C[C@H](O)[C@@H](CO)O3)nc2c1,55*,nt,-3,nt,nt,-2
Cc1noc(C)c1S(=O)(=O)Nc1cccc2c1O[C@H](CN(C)S(=O)(=O)c1ccc(F)cc1)[C@H](C)CN([C@@H](C)CO)C2=O,0,nt,nt,nt,nt,nt
COc1ccc(CNC(=O)Cn2cccc2C(=O)c2ccccc2)cc1,53*,68,7,-1,-18,-1
Cc1cc(NC(=O)c2ccccc2Cl)no1,29,60,15,-5,-8,-2
CSc1ccc(CNc2ccc(Cl)cc2)cc1,38,101*,-1,5,7,-3
CCN(CCCNC(=O)C1CCC(=O)N1Cc1ccc(C)cc1)c1cccc(C)c1 (stereo unspecified),-5,-17,nt,51*,-9,-1
COC(=O)c1sccc1NC(=O)c1ccc(C#N)cc1,-3,nt,nt,-12,9,-2
Cc1ccc(S(=O)(=O)N2C[C@@H](O)COC[C@H]3O[C@H](CC(=O)N[C@H]4CCN(Cc5ccccc5)C4)CC[C@@H]32)cc1,-3,nt,nt,nt,nt,nt
C=C1C(=O)C=C[C@]2(C)C[C@@H]3OC(=O)[C@](C)(O)[C@H]3C[C@@H]12,9,-93,43*,-3,-10,7
CCC(=O)Nc1ccc2c(c1)C(=O)N(C)[C@H]1CC[C@@H](CC(=O)NCCCN(C)C)O[C@H]1CO2,2,nt,nt,nt,nt,nt
CCc1sc(N2C(=O)C3C4CCC(C4=C(C)C)C3C2=O)nc1-c1ccccc1 (stereo unspecified),54*,-4,nt,-15,-23,1
Clc1ccccc1CSc1ncn(-c2ccccc2)n1,67*,58,nt,19,4,-4
O=C(Nc1ccccc1)c1c(F)c(F)c(F)c(F)c1F,-3,-5,-2,30,-8,4
Cc1ccc(NC(=O)c2cccnc2)cc1C,49*,nt,5,13,-12,0
C[C@@H]1CN([C@@H](C)CO)S(=O)(=O)c2ccc(-c3cccc(C(=O)N(C)C)c3)cc2O[C@H]1CN(C)Cc1ccc2c(c1)OCO2,-2,nt,nt,nt,nt,nt
Cn1c(=O)cc2c3c(c(N4CCCCC4)ccc31)C(=O)c1ccccc1-2,nt,nt,0,-11,nt,28*
CN(C)C(=O)c1cccc(-c2ccc3n(c2=O)C[C@@H]2N[C@H]3[C@H](C(=O)NC3CCC3)[C@H]2CO)c1,0,nt,nt,nt,nt,nt
Cc1cccc(N=O)n1,nt,nt,-2,nt,nt,nt
CCNC(=O)CSc1nc(-c2ccc(F)cc2)cs1,nt,35,17,-3,-15,1
NNc1nc2c(-c3ccc(F)cc3)nnn2c2ccccc12,33,43,39*,-5,1,-6
SMILES,esBAF inh,MITF TRPM1 HTS,Wnt act,Vif imaging,PvdQ inh,N-glyco inh
CC(=O)c1ccc(OC(=O)C(CCS(C)(=O)=O)N2C(=O)c3ccccc3C2=O)cc1 (stereo unspecified),7,1,nt,81*,-12,2
COC(=O)c1ccccc1NC(=O)Nc1ccc(C(=O)N2CCCC2)cc1,-2,nt,-3,-6,-16,-1
C[C@H]1CN([C@@H](C)CO)C(=O)c2cc(Br)cnc2O[C@@H]1CN(C)C(=O)C1CC1,-2,nt,nt,nt,nt,nt
CCOc1ccc2nc(SCC(=O)c3cccs3)sc2c1,90*,nt,50*,1,-5,-2
CN(C)C(=O)[C@@H]1[C@@H](CO)[C@@H]2Cn3c(ccc(-c4cccnc4)c3=O)[C@H]1N2C(=O)NC1CCCC1,0,nt,nt,nt,nt,nt
C[C@@H]1CN([C@H](C)CO)C(=O)c2cc(C#C[C@@H](C)O)cnc2O[C@H]1CN(C)C(=O)Cc1ccncc1,-3,nt,nt,nt,nt,nt
C/C(=N\NC(=O)c1ccco1)c1ccc(NC(=O)c2cccs2)cc1,nt,32,39*,0,3,-4
